Measurements taken from PubChem BioAssay AID588689 (Southern Research Specialized Biocontainment Screening …, 2011).
The whole screen tested about 340,000 compounds, of which about 1,000 (0.29%) were called active. No stated cut-off is given here; in the data, inconclusive means inhibition above about 29% without an active follow-up result; inactive means below that. These entries were drawn from the full list. Potency and affinity values are given separately.

Target: Genome polyprotein (Dengue virus type 2 (strain 16681-PDK53)) (UniProt P29991)
Assay: flavivirus cap methylation enzyme inhibition – biochemical, confirmation dose response, primary screen (AID 588689)
Conditions: Dengue-2 NS5 methyltransferase capping enzyme assay, at 25 µM, stronger effect = higher value
[1] = measured here: pilot screen replicate inhibition

Row | Structure (SMILES) | inhibition | inhibition [1] [%]
1 | O=C(CCC(=O)Nc1cccc(Cl)c1)N/N=C/c1cc([N+](=O)[O-])ccc1O | -2.94% (inactive) | –
2 | CN1CCCC(OC(=O)c2ccc(C(C)(C)C)cc2)C1 (stereo not drawn) | -4.27% (inactive) | –
3 | CCOC(=O)C1C(=O)CC(C)(O)C(C(=O)OCC)C1c1cccc(OC)c1 (stereo not drawn) | -3.38% (inactive) | –
4 | CCNCc1cc(OCC)c(OCC(=O)NCCc2ccccc2)cc1Cl | -2.77% (inactive) | –
5 | CCCn1c(N)c(C(=O)CSc2nc3ncc(Cl)cc3[nH]2)c(=O)[nH]c1=O | -2.94% (inactive) | –
6 | Cc1ccc(S(=O)(=O)N2[C@@H](c3cccc(Cl)c3)C(C(=O)O)=CC[C@H]2c2cccc(C)c2)cc1 | 20.8% (inactive) | –
7 | Cc1ccc(S(=O)(=O)N2[C@@H](c3ccccc3)C(C(=O)O)=CC[C@H]2c2ccc(C(C)C)cc2)cc1 | 21.6% (inactive) | –
8 | Cc1ccc(S(=O)(=O)N2[C@@H](c3ccccc3)C(C(=O)O)=CC[C@H]2c2cccc(Cl)c2)cc1 | -2.4% (inactive) | –
9 | Cc1ccc([C@H]2C(C(=O)O)=CC[C@@H](c3cccc(Cl)c3)N2S(=O)(=O)c2ccc(C)cc2)cc1 | 16.6% (inactive) | 2.77
10 | Cc1ccc(S(=O)(=O)N2[C@@H](c3ccc(Cl)cc3)C(C(=O)O)=CC[C@H]2c2ccc(C(C)C)cc2)cc1 | 25.9% (inactive) | –
11 | Cc1ccc(S(=O)(=O)N2[C@@H](c3cccc(Cl)c3)C(C(=O)O)=CC[C@H]2c2ccc(Cl)cc2)cc1 | 20.7% (inactive) | –
12 | COc1ccc([C@@H]2CC=C(C(=O)O)[C@H](c3cccc(Cl)c3)N2S(=O)(=O)c2ccc(Cl)cc2)cc1 | 16% (inactive) | –
13 | Cc1ccc(S(=O)(=O)N2[C@@H](c3ccc(Cl)cc3)C(C(=O)O)=CC[C@H]2c2cccc(Cl)c2)cc1 | 22.7% (inactive) | –
14 | O=C(NCCCN1CCCC1=O)c1cccc(N2CCCC2=O)c1 | -1.47% (inactive) | –
15 | CN(C)S(=O)(=O)c1ccc(C(=O)OCC(=O)c2ccc(OC(F)F)cc2OC(F)F)cc1 | 2.08% (inactive) | –
16 | CCCN1CCN(C(=O)c2ccc(CS(=O)c3ccc(F)cc3)o2)CC1 (stereo not drawn) | -6.18% (inactive) | –
17 | O=S(=O)(NCc1cccc(C(F)(F)F)c1)NCc1ccccc1F | -7.25% (inactive) | –
18 | CCn1c(SCc2nc3ccccc3c(=O)[nH]2)nnc1-c1ccncc1 | 3.13% (inactive) | -0.31
19 | CCCCn1c(N)c(N(CCOC)C(=O)CCc2ccc(OC)cc2)c(=O)[nH]c1=O | -2.18% (inactive) | –
20 | Cc1ccc(Cc2nc(-c3ccncc3)no2)cc1 | -1.78% (inactive) | –
21 | CCN(CC)Cc1cc(C(C)=O)ccc1O | -1.36% (inactive) | –
22 | CN(C)Cc1cc(O)c(CN(C)C)cc1O | 24.7% (inactive) | –
23 | COc1ccc(N=Nc2ccc(N)nc2N)cc1 | 1.3% (inactive) | –

Row | Structure (SMILES) | inhibition | inhibition [1] [%]
24 | Nc1nc(N)c(N=Nc2ccc(C(=O)O)cc2)c(N)n1 | 0.65% (inactive) | –
25 | COc1cc2cc(CCCOC(=O)c3ccc(Br)cc3)oc(=O)c2cc1OC | 8.18% (inactive) | –
26 | COc1cc(C(CC(=O)Nc2ccc(C)cn2)N2Cc3ccccc3C2=O)cc(OC)c1OC (stereo not drawn) | -5.88% (inactive) | –
27 | Cc1ccc(C(=O)C(C)OC(=O)C2CCN(c3ccc(C(F)(F)F)cn3)CC2)cc1 (stereo not drawn) | -0.72% (inactive) | –
28 | CNC(=O)C1CC(=O)N(CCc2ccc(C)cc2)C1 (stereo not drawn) | -3.31% (inactive) | –
29 | Cc1noc(C(=O)Nc2ccccc2C(F)(F)F)c1Cl | -9.68% (inactive) | –
30 | CC(=O)NN1C(=O)/C(=C\c2ccc(C)cc2)SC1=S | -6.43% (inactive) | –
31 | Cc1ccc(S(=O)(=O)NN2C(=O)/C(=C\c3ccc(Cl)cc3)SC2=S)cc1 | -1.66% (inactive) | –
32 | COc1ccc(/C=C2/SC(=S)N(NS(=O)(=O)c3ccccc3)C2=O)cc1 | 21.2% (inactive) | –
33 | O=C1/C(=C/c2ccc(O)c(O)c2)SC(=S)N1Nc1ccccc1 | -21.8% (inactive) | –
34 | COc1ccc(/C=C2/SC(=S)N(n3c(C)ccc3C)C2=O)cc1 | -3.19% (inactive) | –
35 | O=C(Cc1ccccc1)NN1C(=O)/C(=C/c2ccc(C(=O)O)cc2)SC1=S | 27% (inactive) | –
36 | O=C(O)c1ccc(/C=C2\SC(=S)N(NC(=O)c3ccccc3)C2=O)cc1 | 8.49% (inactive) | –
37 | CCN1CCCC(NC(=O)c2cc([N+](=O)[O-])ccc2OC)C1 (stereo not drawn) | -5.8% (inactive) | –
38 | O=C(CSc1ccccc1)N1CCCC(N2CCN(c3ccc(F)cc3)CC2)C1 (stereo not drawn) | 1.77% (inactive) | –
39 | Nn1c(Cc2ccccc2F)nnc1SCC(=O)Nc1cccc(S(=O)(=O)NC2=NCCCCC2)c1 | -0.76% (inactive) | –
40 | COc1ccc(CNS(=O)(=O)NCc2ccc(C)cc2)cc1OC | -10.9% (inactive) | –
41 | COCCNC(=O)C1CC2Cn3c(nc4cc5ccccc5cc43)C2N1C (stereo not drawn) | -1.6% (inactive) | –
42 | C=C(C)C(=O)NNc1ccccc1 | 0% (inactive) | –
43 | O=C(Cc1ccc(Cl)cc1)N/N=C/c1ccncc1 | -1.47% (inactive) | –
44 | Cc1noc(C)c1COc1ccc(C(=O)OCC(=O)Nc2cccc(S(=O)(=O)N3CCOCC3)c2)cc1 | 0.96% (inactive) | –
45 | O=C(O)c1ccccc1/C=N/NC(=O)C1CCCC1 | -8.46% (inactive) | –
46 | CCOc1ccc(/C=C2\SC(=S)N(Nc3ccccc3)C2=O)cc1OC | 8.01% (inactive) | –

Row | Structure (SMILES) | inhibition | inhibition [1] [%]
47 | CCOc1ccc(/C=N/NS(=O)(=O)c2ccc(C)cc2)cc1OC | -1.16% (inactive) | –
48 | COc1cc(/C=C2/SC(=S)NC2=O)ccc1OS(=O)(=O)c1ccc(C)cc1 | 9.96% (inactive) | –
49 | COc1ccc(/C=C2/SC(=O)N(NS(=O)(=O)c3ccccc3)C2=S)cc1OC | 15.7% (inactive) | –
50 | COc1cc(/C=C2\SC(=S)N(CC(=O)O)C2=O)ccc1OS(=O)(=O)c1ccc(C)cc1 | 22.7% (inactive) | –
51 | COc1ccc(OC)c(/C=C2\SC(=S)N(NS(=O)(=O)c3ccc(C)cc3)C2=O)c1 | 40.5% (inactive) | –
52 | O=C1[C@H]2[C@@H](c3ccccc3)N[C@]3(CCCN(Cc4ccc(Cl)cc4)C3=O)[C@H]2C(=O)N1Cc1ccccc1 | -4.41% (inactive) | –
53 | CC(=O)C1N=NCC1c1ccccc1 (stereo not drawn) | 0.78% (inactive) | –
54 | O=C(CSc1ccc(-c2ccc(F)cc2)nn1)NC1CCCCC1 | -4.13% (inactive) | –
55 | COCc1cc(=O)n2[nH]c(C)cc2n1 | -5.47% (inactive) | –
56 | CC1CCN(S(=O)(=O)c2ccc3[nH]c(=O)[nH]c3c2)CC1 | -10.8% (inactive) | –
57 | COc1ccc(C(=O)/C=C/c2ccc(OCc3ccccc3)cc2)cc1CSCC(=O)O | 11.7% (inactive) | –
58 | COc1ccc(C(=O)/C=C/c2ccsc2)cc1CSCC(=O)O | 6.74% (inactive) | –
59 | COc1ccc(CCC(=O)OCC(=O)c2ccc[nH]2)cc1OC | 1.46% (inactive) | –
60 | CSc1nccn1CC(=O)Nc1ccc(F)cc1 | -6.45% (inactive) | –
61 | CCc1ccccc1NC(=O)NC1CC2CCC(C1)N2Cc1ccco1 (stereo not drawn) | -3.12% (inactive) | –
62 | CCCC(N)CCCCCC(=O)O (stereo not drawn) | -9.35% (inactive) | –
63 | CCCCCCC(=O)O | -2.09% (inactive) | –
64 | CCNc1nc(NCC)n2c(SCC(=O)NC34CC5CC(CC(C5)C3)C4)nnc2n1 | -8.01% (inactive) | –
65 | Cn1c(C(C#N)C(=O)c2sc3ccccc3c2Cl)nc2ccccc21 (stereo not drawn) | -3.45% (inactive) | –
66 | Cc1nc([N+](=O)[O-])c(Sc2nc3ccccc3n2C)n1Cc1ccccc1 | 11.5% (inactive) | –
67 | CCCCCn1c(N)c(-c2nc3ccccc3s2)c2c([N+](=O)[O-])nn(CC)c(=O)c21 | -4.79% (inactive) | –
68 | O=[N+]([O-])c1ccc(CC(Cl)c2ccccn2)cc1 (stereo not drawn) | 0.78% (inactive) | –
69 | CCCn1nc([N+](=O)[O-])c(C(C#N)c2nc3ccccc3s2)c(Cl)c1=O (stereo not drawn) | 27.6% (inactive) | –

Row | Structure (SMILES) | inhibition | inhibition [1] [%]
70 | N#CC(c1ccccn1)c1ncc(C(F)(F)F)cc1Cl (stereo not drawn) | -2.95% (inactive) | –
71 | CCCCn1c(N)c(-c2nc3ccccc3o2)c2c([N+](=O)[O-])nn(CC)c(=O)c21 | -0.74% (inactive) | –
72 | CCCCn1c(N)c(-c2nc3ccccc3s2)c2c([N+](=O)[O-])nn(CC)c(=O)c21 | -3.23% (inactive) | –
73 | COc1ccc(/C=C(\C#N)C(=O)OCC(=O)N2CC(C)OC(C)C2)cc1 (stereo not drawn) | -2.3% (inactive) | –
74 | O=C(CCCOc1ccc(Cl)cc1Cl)N/N=C/c1ccccc1 | -4.44% (inactive) | –
75 | CCCCCCCC(=O)N1c2ccccc2NC(=O)C1CC(=O)Nc1ccc(C(=O)O)cc1 (stereo not drawn) | 8.1% (inactive) | –
76 | Cc1ccccc1NS(=O)(=O)c1ccc(C(=O)N2CCCC(C(F)(F)F)C2)cc1 (stereo not drawn) | 0.73% (inactive) | –
77 | COc1cc(OC)cc(C(=O)NC2CCSC2=O)c1 (stereo not drawn) | 2.06% (inactive) | -3.04
78 | CCc1c(C)c2nncn2[nH]c1=O | -3.9% (inactive) | –
79 | CCOc1ccc(NC(=O)CN(C)C(=O)C2CC(=O)N(c3ccc4c(c3)OCCO4)C2)cc1OCC (stereo not drawn) | 5.04% (inactive) | –
80 | CC(C)Cn1c(SCC(=O)N2CC(=O)Nc3ccccc32)nc2ccccc21 | -0.64% (inactive) | –
81 | CC(=O)OCC1CCCC2=C(C)C(=O)CCC21COC(C)=O (stereo not drawn) | 3.29% (inactive) | –
82 | Cc1ccccc1NC(=O)NC1(C(=O)N2CCOCC2)CCCCC1 | -3.7% (inactive) | –
83 | COc1ccc(CCn2c(=O)c3cccnc3n(Cc3ccc([N+](=O)[O-])cc3)c2=O)cc1OC | -7.08% (inactive) | –
84 | CCCCCC(=O)Nc1cc(S(=O)(=O)N2CCCCC2)ccc1N1CCCCC1 | -6.48% (inactive) | –
85 | CCS(=O)(=O)c1ccc(O)c(NC(=O)CCCC(=O)O)c1 | 12.2% (inactive) | –
86 | Cc1ccc(N2CC(C(=O)OCc3nc(N)nc(Nc4ccccc4C)n3)CC2=O)cc1 (stereo not drawn) | 2.96% (inactive) | –
87 | CCCCC/C=C/C1=CC(=O)C[C@H](c2ccc(OC)cc2)C1 | -0.8% (inactive) | –
88 | CC(C)C(NC(=O)C1CCC(C(C)(C)C)CC1)C(=O)NCCc1ccc(S(N)(=O)=O)cc1 (stereo not drawn) | 9.25% (inactive) | –
89 | O=C(O)c1cccc(CN2C(=O)S/C(=C/c3ccccc3[N+](=O)[O-])C2=O)c1 | 28.5% (inactive) | –
90 | O=C(/C=C/c1cccc([N+](=O)[O-])c1)NCCN1C(=O)S/C(=C\c2ccc(F)cc2)C1=O | 5.26% (inactive) | –
